In PubChem BioAssay (EPA / NIEHS) one finds outcome and AC50 data, which are given here for four molecules.

The source made the active and inactive calls. How the source made its calls: active means hit-call score of the fitted dose curve at least 0.9, where 1 is the maximum; inactive means score below 0.9.

Test [1] in a line: CEETOX_H295R_PROG: CeeTox H295R High-throughput Steroidogenesis Assay for Progesterone (PROG) (AID 2283442). The following applies: actives raise or lower the signal. The essentials:
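Steps: seed H295R cells and let them adhere overnight; prime 48 h with 10 uM forskolin; dose with compound in DMSO at 0.1% final for 48 h; extract medium steroids with MTBE; measure progesterone by LC-MS/MS. MTT viability was run in the same wells.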

Read-out in test [2]: Fatty acid synthase (Homo sapiens) (UniProt P49327)
In words: LTEA_HepaRG_FASN: Life Technologies and Expression Analysis (LTEA) Assay for Fatty Acid Synthase (FASN) using HepaRG (AID 2283448).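 On AC50: differentiated human HepaRG liver cells in serum-free induction medium.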 The following applies: mRNA level, 48 h; actives raise or lower the signal. The gist of the method: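 Cells were plated, cultured 48 h, switched to serum-free induction medium, then dosed in duplicate (max 100 uM, half-log dilutions, 0.5% DMSO) for 48 h. RNA was then isolated and FASN quantified by qRT-PCR.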

Read-out in test [3]: Cyclin D2 (CCND2), CCND2 (gene 894)
Put plainly: LTEA_HepaRG_CCND2: Life Technologies and Expression Analysis (LTEA) Assay for Cyclin D2 (CCND2) using HepaRG (AID 2283449). The note with it: mRNA level, 48 h; actives raise or lower the signal. The gist of the method:
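CCND2 transcript levels, quantified by qRT-PCR and normalised to three housekeeping genes, were fitted bidirectionally against 0.5% DMSO. HepaRG cultures were dosed 48 h in duplicate with an 8-point half-log series up to 100 uM.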

Read-out in test [4]: Cyclin Dependent Kinase Inhibitor 1A (CDKN1A), CDKN1A (gene 1026)
Put plainly: LTEA_HepaRG_CDKN1A: Life Technologies and Expression Analysis (LTEA) Assay for Cyclin Dependent Kinase Inhibitor 1A (CDKN1A) using HepaRG (AID 2283450). The following applies: mRNA level, 48 h; actives raise or lower the signal. The gist of the method: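 Read-out is CDKN1A mRNA by TaqMan qRT-PCR, normalized to three housekeeping genes and fitted in both directions against the DMSO baseline. Human HepaRG cells were treated 48 h with test chemicals up to 100 uM in half-log steps, 0.5% DMSO.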

Read-out in test [5]: Cyclin D1 (CCND1), CCND1 (gene 595)
Put plainly: LTEA_HepaRG_CCND1: Life Technologies and Expression Analysis (LTEA) Assay for Cyclin D1 (CCND1) using HepaRG (AID 2283451).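 On AC50: differentiated human HepaRG liver cells in serum-free induction medium; TaqMan qRT-PCR transcript level normalised to ACTB GAPDH and POLR2A housekeeping genes.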 The following applies: mRNA level, 48 h; actives raise or lower the signal. The essentials: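 HepaRG plated 48 h, medium switched to serum-free induction medium, chemicals added in duplicate (top 100 uM, half-log steps, 0.5% DMSO) for 48 h, cells lysed, RNA measured by TaqMan qRT-PCR.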

Read-out in test [6]: catalase (CAT), CAT (gene 847)
Put plainly: LTEA_HepaRG_CAT: Life Technologies and Expression Analysis (LTEA) Assay for catalase (CAT) using HepaRG (AID 2283452). The following applies: mRNA level, 48 h; actives raise or lower the signal. The gist of the method:
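Expression of CAT was quantified by TaqMan qRT-PCR with ACTB/GAPDH/POLR2A normalization after 48 h chemical exposure of HepaRG. Eight-point half-log series, top 100 uM, in 0.5% DMSO; gain or loss fitted against vehicle.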

Read-out in test [7]: flavin-containing dimethylaniline monooxygenases 3 (FMO3), FMO3 (gene 2328)
In words: LTEA_HepaRG_FMO3: Life Technologies and Expression Analysis (LTEA) Assay for flavin-containing dimethylaniline monooxygenases 3 (FMO3) using HepaRG (AID 2283453).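 On AC50: differentiated human HepaRG liver cells in serum-free induction medium.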 The note with it: mRNA level, 48 h; actives raise or lower the signal. The gist of the method:
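FMO3 transcript quantified by TaqMan qRT-PCR against three housekeeping genes after 48 h chemical exposure of HepaRG cells. Eight-point half-log series, top 100 uM, 0.5% DMSO vehicle; phenobarbital 1mM induction control; up- or down-regulation fitted.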

Read-out in test [8]: Cytochrome P450 (CYP1A1), CYP1A1 (gene 1543)
Put plainly: LTEA_HepaRG_CYP1A1: Life Technologies and Expression Analysis (LTEA) Assay for Cytochrome P450 (CYP1A1) using HepaRG (AID 2283454). The note with it: mRNA level, 48 h; actives raise or lower the signal. The gist of the method: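 HepaRG, 48 h post-plating switched to serum-free induction medium; 8-pt conc-response (top 100 uM, half-log, 0.5% DMSO), duplicates, 48 h. Lysis in RLT, TaqMan qRT-PCR for CYP1A1; gain or loss vs DMSO.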

Read-out in test [9]: Forkhead box O1 (FOXO1), FOXO1 (gene 2308)
In words: LTEA_HepaRG_FOXO1: Life Technologies and Expression Analysis (LTEA) Assay for Forkhead box O1 (FOXO1) using HepaRG (AID 2283456). The note with it: mRNA level, 48 h; actives raise or lower the signal. The gist of the method: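 FOXO1 transcript quantified by qRT-PCR after 48 h chemical exposure (top 100 uM, half-log steps, 0.5% DMSO) of HepaRG cells, housekeeping-normalized (ACTB/GAPDH/POLR2A). Changes fitted in both directions relative to vehicle.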

Read-out in test [10]: growth arrest and DNA damage 45 (GADD45A), GADD45A (gene 1647)
Put plainly: LTEA_HepaRG_GADD45A: Life Technologies and Expression Analysis (LTEA) Assay for growth arrest and DNA damage 45 (GADD45A) using HepaRG (AID 2283458). The following applies: mRNA level, 48 h; actives raise or lower the signal. The essentials: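 Transcript induction or loss, quantified by TaqMan qRT-PCR against three housekeeping genes, is the read-out. HepaRG cells received chemicals for 48 h across eight half-log concentrations from 100 uM in 0.5% DMSO; gain and loss fitted relative to DMSO.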

Read-out in test [11]: Forkhead box O3 (FOXO3), FOXO3 (gene 2309)
Put plainly: LTEA_HepaRG_FOXO3: Life Technologies and Expression Analysis (LTEA) Assay for Forkhead box O3 (FOXO3) using HepaRG (AID 2283459). The following applies: mRNA level, 48 h; actives raise or lower the signal. The essentials: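 FOXO3 transcript measured by qRT-PCR (normalized to ACTB, GAPDH, POLR2A) after 48 h exposure of HepaRG cells in serum-free induction medium. Duplicates, eight half-log concentrations up to 100 uM, 0.5% DMSO; gain or loss fitted against DMSO.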

Read-out in test [12]: ABC Transporter (ABCB1), ABCB1 (gene 5243)
In words: LTEA_HepaRG_ABCB1: Life Technologies and Expression Analysis (LTEA) Assay for ABC Transporter (ABCB1) using HepaRG (AID 2283460). The following applies: mRNA level, 48 h; actives raise or lower the signal. The gist of the method: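 ABCB1 transcript level measured by TaqMan qRT-PCR against three housekeeping genes after 48 h chemical exposure of differentiated HepaRG cells. Top concentration 100 uM, half-log steps, eight points, 0.5% DMSO vehicle; bidirectional fit relative to DMSO.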

Read-out in test [13]: growth arrest and DNA damage 45 (GADD45B), GADD45B (gene 4616)
In words: LTEA_HepaRG_GADD45B: Life Technologies and Expression Analysis (LTEA) Assay for growth arrest and DNA damage 45 (GADD45B) using HepaRG (AID 2283461). The note with it: mRNA level, 48 h; actives raise or lower the signal. The gist of the method:
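HepaRG, ~100,000 cells/well, 48 h plating; serum-free induction medium; cpd 100 uM top, half-log x8, 0.5% DMSO, duplicate, 48 h; lysis in RLT, RNA isolation, qRT-PCR; norm ACTB/GAPDH/POLR2A; bidirectional fit vs DMSO.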

Read-out in test [14]: ABC Transporter (ABCC3), ABCC3 (gene 8714)
In words: LTEA_HepaRG_ABCC3: Life Technologies and Expression Analysis (LTEA) Assay for ABC Transporter (ABCC3) using HepaRG (AID 2283462). The following applies: mRNA level, 48 h; actives raise or lower the signal. The gist of the method:
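Human HepaRG, 48 h dosing, 8-pt half-log series from 100 uM, 0.5% DMSO vehicle, duplicates. ABCC3 mRNA by TaqMan qRT-PCR, housekeeping-normalized; bidirectional curve fit vs DMSO.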

Read-out in test [15]: ABC Transporter (ABCB11), ABCB11 (gene 8647)
In words: LTEA_HepaRG_ABCB11: Life Technologies and Expression Analysis (LTEA) Assay for ABC Transporter (ABCB11) using HepaRG (AID 2283463). The note with it: mRNA level, 48 h; actives raise or lower the signal. The gist of the method:
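ABCB11 transcript levels quantified by TaqMan qRT-PCR against three housekeeping genes after 48 h chemical exposure of HepaRG cultures. Concentrations up to 100 uM in half-log steps, 0.5% DMSO vehicle; both induction and suppression scored.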

Read-out in test [16]: Broad substrate specificity ATP-binding cassette transporter ABCG2 (Homo sapiens) (UniProt Q9UNQ0)
Put plainly: LTEA_HepaRG_ABCG2: Life Technologies and Expression Analysis (LTEA) Assay for ABC Transporter (ABCG2) using HepaRG (AID 2283465). The note with it: mRNA level, 48 h; actives raise or lower the signal. The essentials:
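ABCG2 transcript was quantified by TaqMan qRT-PCR against three housekeeping genes in HepaRG cells. Cells were treated in duplicate for 48 h across an 8-point half-log series up to 100 uM, with 0.5% DMSO vehicle. Gain or loss versus DMSO was fit.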

Read-out in test [17]: CFLAR gene, CFLAR (gene 8837)
Put plainly: LTEA_HepaRG_CFLAR: Life Technologies and Expression Analysis (LTEA) Assay for CFLAR gene using HepaRG (AID 2283455). The following applies: mRNA level, 48 h; actives raise or lower the signal. The essentials: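 Transcript level by qRT-PCR (normalized to ACTB, GAPDH and POLR2A) after 48 h chemical exposure of HepaRG cells, top concentration 100 uM with half-log steps, 0.5% DMSO vehicle, duplicates; fitted bidirectionally against DMSO baseline.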

Read-out in test [18]: Tumor necrosis factor receptor superfamily member 6 (Homo sapiens) (UniProt P25445)
In words: LTEA_HepaRG_FAS: Life Technologies and Expression Analysis (LTEA) Assay for Fas cell surface death receptor (FAS) using HepaRG (AID 2283447). The following applies: mRNA level, 48 h; actives raise or lower the signal. The essentials: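 FAS transcript level was measured by TaqMan qRT-PCR against three housekeeping genes after 48 h chemical exposure. Cells were HepaRG, 0.5% DMSO vehicle, with a top concentration of 100 uM and half-log dilutions over eight points, in duplicate.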

Read-out in test [19]: ABC Transporter (ABCC2), ABCC2 (gene 1244)
Put plainly: LTEA_HepaRG_ABCC2: Life Technologies and Expression Analysis (LTEA) Assay for ABC Transporter (ABCC2) using HepaRG (AID 2283464). The following applies: mRNA level, 48 h; actives raise or lower the signal. The gist of the method:
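HepaRG, 48 h post-plating; serum-free induction medium; cpd 8-pt, 100 uM top, half-log, 0.5% DMSO, duplicate, 48 h. Readout: ABCC2 mRNA by qRT-PCR, norm. ACTB/GAPDH/POLR2A. Bidirectional fit vs DMSO baseline.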

The nature of test [20]: CEETOX_H295R_TESTO: CeeTox H295R High-throughput Steroidogenesis Assay for Testosterone (TESTO) (AID 2283457). The following applies: actives raise or lower the signal. The gist of the method: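 H295R, passage ≤10, 48 h dosing; media extracted with MTBE → HPLC-MS/MS for testosterone; 7-pt standard curve sets LLOQ/ULOQ; bidirectional fit vs DMSO; MTT viability same wells.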

Broad substrate specificity ATP-binding cassette transporter ABCG2 (Homo sapiens), sequence (Q9UNQ0 whole entry, looked up): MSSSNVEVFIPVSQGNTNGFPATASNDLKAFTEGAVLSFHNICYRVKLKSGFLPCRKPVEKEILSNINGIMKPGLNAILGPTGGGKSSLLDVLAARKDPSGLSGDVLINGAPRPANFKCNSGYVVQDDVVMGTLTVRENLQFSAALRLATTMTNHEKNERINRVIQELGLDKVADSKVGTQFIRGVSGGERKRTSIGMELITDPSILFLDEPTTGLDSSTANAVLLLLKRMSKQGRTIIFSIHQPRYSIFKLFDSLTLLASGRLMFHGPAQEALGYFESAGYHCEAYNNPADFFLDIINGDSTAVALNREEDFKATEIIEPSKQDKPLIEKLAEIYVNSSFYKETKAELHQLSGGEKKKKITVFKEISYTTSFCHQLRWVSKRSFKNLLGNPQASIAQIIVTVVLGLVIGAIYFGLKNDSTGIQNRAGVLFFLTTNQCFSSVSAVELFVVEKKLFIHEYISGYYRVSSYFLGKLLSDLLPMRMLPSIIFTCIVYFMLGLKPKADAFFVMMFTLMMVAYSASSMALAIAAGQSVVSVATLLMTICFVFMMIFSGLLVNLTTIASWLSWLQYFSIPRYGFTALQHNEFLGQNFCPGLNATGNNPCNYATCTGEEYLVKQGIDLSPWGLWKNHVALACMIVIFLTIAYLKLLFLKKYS
Fatty acid synthase (Homo sapiens), sequence (P49327 whole entry, looked up): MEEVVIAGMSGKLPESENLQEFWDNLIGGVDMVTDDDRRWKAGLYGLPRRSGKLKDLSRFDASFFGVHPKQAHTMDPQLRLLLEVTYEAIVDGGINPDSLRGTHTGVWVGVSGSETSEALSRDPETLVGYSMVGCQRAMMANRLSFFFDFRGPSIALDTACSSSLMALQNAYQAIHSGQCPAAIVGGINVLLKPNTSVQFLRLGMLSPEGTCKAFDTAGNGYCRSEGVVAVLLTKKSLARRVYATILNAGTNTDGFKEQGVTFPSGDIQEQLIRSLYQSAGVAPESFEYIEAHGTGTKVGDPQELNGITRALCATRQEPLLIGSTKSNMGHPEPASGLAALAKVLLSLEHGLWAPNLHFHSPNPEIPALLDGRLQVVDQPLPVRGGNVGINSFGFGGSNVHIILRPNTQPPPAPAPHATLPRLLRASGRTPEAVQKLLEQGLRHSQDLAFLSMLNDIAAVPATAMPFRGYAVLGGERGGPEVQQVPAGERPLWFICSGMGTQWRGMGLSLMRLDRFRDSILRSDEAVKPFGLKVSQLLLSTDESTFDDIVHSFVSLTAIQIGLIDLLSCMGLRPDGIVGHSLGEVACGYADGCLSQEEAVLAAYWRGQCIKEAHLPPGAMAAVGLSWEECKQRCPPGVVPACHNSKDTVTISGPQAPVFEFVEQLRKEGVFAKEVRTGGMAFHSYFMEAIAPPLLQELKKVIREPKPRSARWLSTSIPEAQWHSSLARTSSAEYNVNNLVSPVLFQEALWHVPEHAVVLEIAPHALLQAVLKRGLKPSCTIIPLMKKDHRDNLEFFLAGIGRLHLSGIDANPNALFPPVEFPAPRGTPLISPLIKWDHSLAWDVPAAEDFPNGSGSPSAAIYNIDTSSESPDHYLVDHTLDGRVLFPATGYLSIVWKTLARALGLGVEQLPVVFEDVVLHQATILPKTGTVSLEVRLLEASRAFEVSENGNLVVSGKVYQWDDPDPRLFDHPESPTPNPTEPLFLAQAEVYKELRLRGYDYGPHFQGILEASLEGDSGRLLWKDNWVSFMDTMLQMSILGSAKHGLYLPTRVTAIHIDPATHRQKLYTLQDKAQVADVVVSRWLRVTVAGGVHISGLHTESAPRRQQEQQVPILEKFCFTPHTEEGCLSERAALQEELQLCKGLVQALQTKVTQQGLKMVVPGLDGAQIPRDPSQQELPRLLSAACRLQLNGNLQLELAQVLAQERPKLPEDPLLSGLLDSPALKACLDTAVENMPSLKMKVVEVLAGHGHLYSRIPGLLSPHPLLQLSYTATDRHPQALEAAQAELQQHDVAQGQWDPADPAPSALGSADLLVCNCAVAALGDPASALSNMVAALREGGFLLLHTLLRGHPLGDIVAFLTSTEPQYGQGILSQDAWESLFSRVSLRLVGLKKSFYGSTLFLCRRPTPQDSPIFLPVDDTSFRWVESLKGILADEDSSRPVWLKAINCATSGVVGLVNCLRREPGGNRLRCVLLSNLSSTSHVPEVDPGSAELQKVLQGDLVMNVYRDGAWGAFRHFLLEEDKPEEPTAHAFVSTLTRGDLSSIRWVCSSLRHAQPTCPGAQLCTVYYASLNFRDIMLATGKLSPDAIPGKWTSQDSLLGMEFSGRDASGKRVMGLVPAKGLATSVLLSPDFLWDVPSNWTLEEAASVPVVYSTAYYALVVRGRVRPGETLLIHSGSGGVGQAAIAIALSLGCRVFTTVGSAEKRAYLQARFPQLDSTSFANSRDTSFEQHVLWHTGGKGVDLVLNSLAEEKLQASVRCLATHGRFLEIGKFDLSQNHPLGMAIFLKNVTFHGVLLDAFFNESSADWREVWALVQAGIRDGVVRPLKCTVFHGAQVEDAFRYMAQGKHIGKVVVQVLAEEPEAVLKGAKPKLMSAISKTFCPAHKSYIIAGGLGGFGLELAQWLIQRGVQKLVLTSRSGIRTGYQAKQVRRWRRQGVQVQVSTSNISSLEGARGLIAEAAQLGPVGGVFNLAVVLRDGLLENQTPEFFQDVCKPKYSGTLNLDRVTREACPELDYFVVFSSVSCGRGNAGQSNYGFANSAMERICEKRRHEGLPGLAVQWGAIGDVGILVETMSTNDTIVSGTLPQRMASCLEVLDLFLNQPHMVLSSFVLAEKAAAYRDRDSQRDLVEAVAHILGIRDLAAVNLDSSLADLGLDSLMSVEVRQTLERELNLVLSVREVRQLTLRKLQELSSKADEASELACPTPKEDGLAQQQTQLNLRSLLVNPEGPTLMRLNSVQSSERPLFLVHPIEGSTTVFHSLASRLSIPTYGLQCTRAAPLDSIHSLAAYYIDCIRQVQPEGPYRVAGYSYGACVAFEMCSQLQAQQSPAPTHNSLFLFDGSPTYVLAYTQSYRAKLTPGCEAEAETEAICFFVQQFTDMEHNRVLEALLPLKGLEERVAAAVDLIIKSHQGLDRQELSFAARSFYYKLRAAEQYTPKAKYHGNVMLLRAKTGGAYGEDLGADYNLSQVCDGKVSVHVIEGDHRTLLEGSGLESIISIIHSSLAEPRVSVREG

The term AC50 denotes the concentration giving half of the maximal activity seen. Consider `COc1ccc(/C=C/S(=O)(=O)NC(=O)c2ccc(C)cc2Cl)cc1`, for which the result in [1], in [2], in [3], in [4], in test [5] and in test [6] was inactive. In addition, the molecule was classed as inactive in test [7], in test [9], in [10], in [11], in test [12] and in test [13]. For the same molecule, the outcome in [14] and in test [16] was inactive. For the same molecule, the AC50 in test [8] is 50 µM (active); in test [15], 79.3 µM (active).

As for `C[C@](N)(Cc1ccc(O)c(O)c1)C(=O)O`, the call in [1], in test [2], in test [3], in test [4], in test [5] and in test [6] was inactive. Besides, the result in test [7], in [17], in test [9], in [10], in test [11] and in test [12] was inactive. Besides, the outcome in [13], in [14], in test [15] and in test [16] was inactive. Further, in test [8], the AC50 is 71.6 µM (active).

Turning to `COc1ccc(-n2nc(C(F)F)cc2-c2ccc(S(C)=O)cc2)cc1` (stereo unspecified), the molecule was classed as inactive in test [1], in test [18], in test [2], in [3], in test [4] and in test [5]. Further, the molecule was called inactive in [6], in [7], in test [9], in test [10], in test [11] and in test [12]. The call in test [13], in [14] and in [16] was inactive. The AC50 in test [8] is 60.3 µM (active); in test [15] it was 17.3 µM (active); in [19], 30.9 µM (active).

In the case of `CCOc1cccc(-n2cc(C(=O)N3CCN(c4cc(C(=O)O)c5ccccc5c4)CC3)nc2-c2ccc(C)cc2)c1`, the molecule was classed as inactive in [1], in [18], in test [3], in test [4], in test [20] and in test [13]. Further, the result in test [14] was inactive. In addition, the AC50 in test [2] was 80.5 µM (active); in test [5], 82.4 µM (active); in [6] it was 31.6 µM (active); in [7], 33.1 µM (active); in [8], 12.3 µM (active); in [17], 84 µM (active). Moreover, the AC50 in test [9] was 80.5 µM (active); in test [10], 13.4 µM (active); in test [11] it was 77.2 µM (active); in test [12] it was 78.6 µM (active); in test [15] it was 35.5 µM (active); in test [19], 77.1 µM (active). For the same molecule, the AC50 in test [16] was 85.6 µM (active).
